# Hits are enriched below; roughly 15% of the tested compounds scored in any of these assays.
# ELG1 DNA repair – qHTS screen for small molecules that inhibit ELG1-dependent DNA repair in human embryonic kidney (HEK293T) cells expressing luciferase-tagged ELG1; HEK293T ELG1-luciferase reporter, luminescence, 16 h; DNA damage induced by 5-fluorouridine; Potency, µM (doses to about 46.1 µM), for inactives: at the top dose activity change, negative = inhibition, usual class: inhibitors; 2.3% of 330,000 active; further: nearly all actives have a fitted effect of over 55% in size
#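 Step one: seed 2,000 cells per well. Step two: pin-transfer compound or DMSO alongside 5-fluorouridine. Step three: incubate 16 hr, 37 °C, 5% CO2. Step four: add ONE-Glo, wait 30 min, read luminescence.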
# ALOX12 inh – Primary qHTS assay for inhibitors of human arachidonate 12S-lipoxygenase (ALOX12): Round 2; Polyunsaturated fatty acid lipoxygenase ALOX12 (Homo sapiens), P18054; purified 12hLO, xylenol orange hydroperoxide absorbance; Potency, µM (titrated, usually from 108 µM), without a hit: top-dose activity change, negative = inhibition, usual class: inhibitors; 1.1% of 580,000 active; AID 1671190, 2021
# Target sequence (P18054 whole entry, looked up): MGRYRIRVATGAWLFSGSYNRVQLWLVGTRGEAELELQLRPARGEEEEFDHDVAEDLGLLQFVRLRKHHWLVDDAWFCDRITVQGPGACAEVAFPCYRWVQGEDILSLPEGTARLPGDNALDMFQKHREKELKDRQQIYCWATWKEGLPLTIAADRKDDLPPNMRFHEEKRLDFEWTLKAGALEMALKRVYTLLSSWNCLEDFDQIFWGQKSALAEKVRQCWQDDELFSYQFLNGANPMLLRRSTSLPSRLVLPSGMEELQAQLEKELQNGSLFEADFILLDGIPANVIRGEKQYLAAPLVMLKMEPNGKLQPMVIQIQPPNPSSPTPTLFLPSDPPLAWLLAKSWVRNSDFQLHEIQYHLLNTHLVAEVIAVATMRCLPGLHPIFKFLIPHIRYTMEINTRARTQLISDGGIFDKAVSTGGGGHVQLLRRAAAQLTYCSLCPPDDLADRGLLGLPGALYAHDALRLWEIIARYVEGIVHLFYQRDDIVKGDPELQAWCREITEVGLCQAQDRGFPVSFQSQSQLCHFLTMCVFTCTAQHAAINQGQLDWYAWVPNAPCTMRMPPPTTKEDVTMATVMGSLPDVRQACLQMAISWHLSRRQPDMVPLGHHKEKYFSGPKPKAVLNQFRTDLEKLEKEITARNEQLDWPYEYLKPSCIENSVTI
#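 Purified human 12hLO (150 nM final) in 25 mM Hepes, 0.01% Triton X-100, pH 7.0 was preincubated 15 min at room temperature with compound. Then 40 uM arachidonic acid was added, 30 min. Hydroperoxide was read by Fe-XO absorbance ratio 573/405 nm.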
# TDP1 cell noCPT – qHTS for Inhibitors of human tyrosyl-DNA phosphodiesterase 1 (TDP1): qHTS in cells in absence of CPT; DT40 Tdp1-/- hTDP1 cells, no CPT, ATP luminescence, 48 h; Potency, µM (series often up to 46.2 µM), inactives show top-dose activity change, negative = growth inhibition, most hits filed as inhibitors; 15% of 420,000 active; further: nearly all actives have a fitted effect of over 55% in size
#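 Compound effects on proliferation are scored in DT40 Tdp1-/-;hTDP1 cells in the absence of CPT. ATP levels (CellTiter-Glo luminescence) are recorded after a ≥48 hr, 37 °C incubation.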
# Gal4-VP16 FLuc – VP16 counterscreen qHTS for inhibitors of ROR gamma transcriptional activity; Drosophila S2 Gal4-VP16 UAS-luciferase, luminescence, 20 h; Potency, µM (titrated, usually from 53.6 µM), for inactives: at the highest dose activity, negative = inhibition, most hits filed as inhibitors; 3.5% of 310,000 active;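 further: Gal4-VP16 expression switched on by copper sulfate through the metallothionein promoter; nearly all actives have a fitted effect of over 50% in size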
# TDP1 cell CPT – qHTS for Inhibitors of human tyrosyl-DNA phosphodiesterase 1 (TDP1): qHTS in cells in presence of CPT. chicken DT40 Tdp1-/-;hTDP1 cells + 20 nM CPT, ATP luminescence, 48 h. Potency, µM (titrated, usually from 46.2 µM), inactives show at the highest dose activity change, negative = growth inhibition, usual class: inhibitors. 12% of 420,000 active. AID 686979, 2013; further: nearly all actives have a fitted effect of over 55% in size
#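 Chicken DT40 Tdp1-/- cells complemented with human TDP1, 400 cells/well, exposed to compounds plus 20 nM camptothecin for at least 48 h at 37 C; viability read as ATP content by CellTiter-Glo luminescence.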
# RORg inh – qHTS for inhibitors of ROR gamma transcriptional activity. Nuclear receptor ROR-gamma (Mus musculus), P51450. Drosophila S2 Gal4-RORgamma UAS-luciferase reporter, 20 h. Potency, µM (highest dose often 53.6 µM), for inactives: top-dose activity change, negative = inhibition, usual class: inhibitors. 5.4% of 310,000 active; further: nearly all actives have a fitted effect of over 60% in size
#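 ROR gamma transcriptional activity was tracked as Gal4-UAS luciferase output in stably transfected Drosophila Schneider cells, with compound added 1 hr before 700 uM copper sulfate induction and a 20 hr ambient-temperature incubation.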
# Numbers without * were called inactive; ? = inconclusive; nt = no result given; ! = not active in a repeat; [ ] = remark or other dose. The call rests on the fitted dose curve; in most records, active means well fitted curve in the direction sought with a large enough effect; inconclusive means small, poorly fitted or top-dose-only effect, or another doubt; inactive means no such curve, though single readings can be large; an effect the other way counts as inactive or inconclusive. On the % scale 0 is the no-effect control and ±100 the full control effect; potency means the concentration at half of the fitted maximal effect.
SMILES,ELG1 DNA repair,ALOX12 inh,TDP1 cell noCPT,Gal4-VP16 FLuc,TDP1 cell CPT,RORg inh
CCOc1ccc(-n2c(C)c(C(=O)O)c3cc(OC)ccc32)cc1,?,0.0%,-4.8%,-7.5%,-13.8%,-24.7%
Cc1[nH][nH]c(=O)c1C(c1c(C)[nH][nH]c1=O)c1cn(Cc2cccc3ccccc23)c2ccccc12,-16.2%,0.0%,7.31µM*,-5.6%,8.2µM*,-27.1%
COC(=O)c1ccc(C)c(NC(=O)COc2ccc3c(C)cc(=O)oc3c2)c1,nt,5.0%,nt,nt,nt,nt
CC(C)Oc1ccc(CNC(=O)Cn2c(=O)oc3ccccc32)cc1,-3.0%,-12.3%,16.4µM*,1.0%,?,15.2%
Cc1cc(NC(=O)CSc2nccn2-c2cccc(Cl)c2)no1,-0.1%,19.1%,-28.7%,3.7%,-7.4%,41.0%
O=C(N/N=C/c1cccc(Oc2ccccc2)c1)c1ccc(O)cc1O,10.8%,0.0%,4.6%,2.24µM*,3.1%,0.631µM*
Fc1ccc(SCc2ccnc(Cl)c2)cc1,nt,2.3%,nt,nt,nt,nt
Cc1ccc(C(=O)Nc2ncn(CC(=O)NCc3ccc(F)cc3)n2)cc1,nt,30.1%,nt,nt,nt,nt
O=C(c1ccccc1)N(C(=O)c1ccccc1)c1ccccc1,nt,-13.0%,?,nt,-20.4%,nt
COc1cccc(Cn2c(NCc3ccccn3)nc3c2c(=O)n(C)c(=O)n3C)c1,nt,45.8%,nt,nt,nt,nt
C=CCn1c(SCC(=O)N2CC(=O)Nc3ccccc32)nc2scc(-c3cccs3)c2c1=O,?,0.0%,18.4µM*,-7.4%,?,2.7%
CSc1nc(Nc2ccc(C)cc2C)cc(-c2ccccc2)n1,nt,4.1%,16.4µM*,nt,16.4µM*,nt
CCCCN1C[C@H](Cc2ccccc2)[C@@H](CC(=O)NCc2ccc(OC)cc2)C1=O,-12.2%,-2.7%,22.4µM*!,0.0%,17.8µM*,25.0%
Cc1ccc(C)c(NC(=O)CSc2nccn2Cc2ccco2)c1,?,nt,10.2%,3.2%,-26.4%,-14.1%
Cn1c(C=O)c(C#Cc2ccccc2)c2ccccc21,-4.2%,-3.2%,23.1µM*,nt,?,nt
CC(=O)c1cccc(C(=O)N2CCC3(CC2)N=C(c2ccc(C)cc2)NO3)c1,nt,-8.5%,nt,nt,nt,nt
Cc1onc(-c2c(F)cccc2Cl)c1C(=O)Nc1sc2c(c1C#N)CCC(C(C)(C)C)C2 (configuration not stated),?,?,16.4µM*,-22.5%,?,?
CCCCNC(=O)c1nc2cc(C)c(C)cc2nc1-c1ccccc1,nt,-13.2%,nt,nt,nt,nt
N#CCSc1nnc(-c2sc3ccccc3c2Cl)o1,?,-20.4%,?,20.2%,?,?
CCc1nc2nc(C)c(NS(=O)(=O)c3cccs3)c(=O)n2[nH]1,-0.8%,6.31µM*,-13.4%,7.9%,-5.3%,-15.7%
O=c1c2ccc(Cl)cc2[nH]c(=S)n1CCC1=CCCCC1,?,30.7%,-25.1%,2.51µM*,-20.4%,1.26µM*
CCOC(=O)[C@H]1[C@H]2COc3ccc(Cl)cc3[C@@H]2N2C(=O)c3ccc(F)cc3NC(=O)[C@@]12C,-1.0%,-5.1%,?,nt,?,nt
Cc1nc2c(-c3ccccc3)c(C)[nH]n2c(=O)c1Cc1ccc(C(C)C)cc1,nt,-10.0%,2.31µM*,nt,2.59µM*,nt
Cc1nc(CN2C(=O)OC3(CCN(C(=O)c4cccc(C#N)c4)CC3)C2(C)c2ccccc2)cs1 (configuration not stated),nt,19.2%,nt,nt,nt,nt
COc1cc(C(=O)C(=O)c2cc(OC)c(O)c(OC)c2)cc(OC)c1O,-0.3%,8.5%,-4.2%,-10.1%,-5.4%,-16.8%
SMILES,ELG1 DNA repair,ALOX12 inh,TDP1 cell noCPT,Gal4-VP16 FLuc,TDP1 cell CPT,RORg inh
COC(=O)CC(NC(=O)c1ccc(C#N)cc1)c1ccc(C)cc1 (configuration not stated),nt,-2.7%,nt,nt,nt,nt
O=C(Nc1ccc(F)cc1)c1ccc(S(=O)(=O)C2CCS(=O)(=O)C2)cc1 (configuration not stated),nt,-6.8%,nt,nt,nt,nt
O=C(Nc1ccc(Br)cc1F)c1cc(S(=O)(=O)NC2CCCCC2)ccc1F,nt,-29.5%,20.6µM*,nt,23.1µM*,nt
Cc1ccc(/C=C2\SC(=S)N(C(Cc3ccccc3)C(=O)O)C2=O)cc1 (configuration not stated),?,35.5µM*,-5.4%,-8.1%,0.0%,2.5%
COc1cccc(-c2c(C(=O)N/N=C/c3sccc3C)nnn2-c2nonc2N)c1,?,-6.1%,3.8%,22.4µM*,-8.4%,8.91µM*
Cn1sc(=O)n(Cc2ccccc2)c1=O,nt,nt,nt,?,nt,3.16µM*
Cc1cc(C)cc(N(CC(=O)Nc2ccc(-c3nc4ccc(C)cc4s3)cc2)S(C)(=O)=O)c1,?,-16.8%,14.6µM*,-10.0%,23.1µM*,-16.1%
CCc1ccc(Cc2cnc(NC(=O)C3=Cc4ccccc4OC3)s2)cc1,nt,2.1%,nt,nt,nt,nt
CC(=O)c1ccc(N2CCN(C(=O)c3ccc(Br)cc3)CC2)c(F)c1,?,0.0%,13µM*,?,9.2µM*,-39.5%
COc1ccc(CCNC(=O)C2CC(c3ccc(C(F)(F)F)cc3)=NO2)cc1 (configuration not stated),-2.1%,0.0%,14.6µM*,-4.5%,?,27.0%
O=C(NCC1CC1)Nc1cccc(Cl)c1,?,10.3%,0.6%,-11.8%,-9.1%,14.0%
O=C(Cn1ccc(=O)[nH]c1=O)NC(c1ccc(Cl)cc1)c1cccs1 (configuration not stated),nt,-30.0%,nt,nt,nt,nt
CC1=C(C)CS(=O)N(c2ccc(S(N)(=O)=O)cc2)C1 (configuration not stated),-7.5%,-11.1%,23.1µM*,4.47µM*,13µM*,3.55µM*
Cc1ccc(C(=O)N2CCC3(CCCN(C4CCOCC4)C3=O)C2)cc1F (configuration not stated),nt,32.2%,nt,nt,nt,nt
COc1ccc(OCCCN(C)Cc2ccccc2)cc1,-2.6%,?,?,16.1%,?,-14.1%[1.91 µM]
CCCNC(=O)C(C)NC(=O)c1ccc2ccccc2n1 (configuration not stated),nt,-19.1%,nt,nt,nt,nt
CCC1CCC2(CC1)NNC(=S)NN2,?,?,18.4µM*,?,?,?
CC(C)Cc1nn2c(=O)cc(COC(=O)c3ccccc3NC(=O)c3cccs3)nc2s1,nt,-15.0%,?,nt,-15.8%,nt
O=C(c1ccco1)[C@@H]1[C@@H]2C(=O)N(c3ccc(F)cc3)C(=O)[C@@H]2C2c3ccccc3C=CN21 (some centres not stated),3.3%,-6.0%,nt,1.1%,nt,10.7%
COc1ccc(NC(=O)C2Cc3c(-c4ccccc4Oc4ccccc4)ccnc3O2)cc1 (configuration not stated),nt,-45.1%,?,nt,?,nt
Oc1cccc(O)c1O,nt,nt,?,2.4%,5.96µM*,-14.6%
